Test systems include SK-MEL-2 melanoma; EKVX NSCLC; UO-31 renal; TK-10 renal; ACHN renal; CAKI-1 renal; A498 renal; CCRF-CEM leukemia; MOLT-4 leukemia; SN12C renal.
Test in all cases: NCI-60 one-dose screen, 48 h (100 = growth as untreated, 0 = no growth, -100 = all killed)
Holding throughout (settings): 10 µM unless noted

Compounds without any hit were thinned out: in the full panel of roughly 83,000, 20% have a hit.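 Negative percent growth values reflect cell death: -40 means 40% of the cells present at the start died, and -100 means all died.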 A number with no mark means an inactive call. Activity calls are given as the source filed them. The calls were made as follows: active = growth percent below 10; inactive = the rest.

In PubChem BioAssay (NCI) one finds growth data, which are given here for 14 molecules.

In the case of `COc1ccc(-c2nc3cccc(O)c3c(=O)n2Cc2ccccc2)cc1COc1ccc(NC(C)=O)cc1`, the growth in the assay on SK-MEL-2 melanoma was 86.8% [3 µM]; in the assay on EKVX NSCLC it was 79.5% [3 µM]; in the assay with UO-31 renal it was 74.2% [3 µM]; in the assay with TK-10 renal it was 69.4% [3 µM]; with ACHN renal, 36.2% [3 µM]; in the assay on CAKI-1 renal, 57% [3 µM]. Further, the growth is 70.5% [3 µM] in the assay with A498 renal, 41.6% [3 µM] in the assay on CCRF-CEM leukemia and 15.4% [3 µM] in the assay with MOLT-4 leukemia.
Consider `Cn1ccnc1C(=O)/C=C/c1ccc(CNC(=O)c2c(F)c(F)c(F)c(F)c2F)cc1`, for which the growth is 99.4% with SK-MEL-2 melanoma; 93.2% with EKVX NSCLC; 79.7% with UO-31 renal; 79.2% in the assay on TK-10 renal; 47.9% in the assay on ACHN renal; 76% in the assay with CAKI-1 renal. The growth with A498 renal was 83.3%; in the assay with MOLT-4 leukemia it was 23%.
For the molecule `CC1=NC2=NN3C(=NN2C(c2ccccc2)=C1)N=NC(c1ccc(Br)cc1)=C3c1ccc(Br)cc1`, the growth was 103% with SK-MEL-2 melanoma; 101% with SN12C renal; 80.1% with UO-31 renal; 128% with TK-10 renal; 99.3% in the assay with ACHN renal; 95.7% with CAKI-1 renal. Moreover, the growth with A498 renal was 98.7%; with CCRF-CEM leukemia, 106%; with MOLT-4 leukemia it was 99.8%.
Consider `O=S(=O)(NC1c2ccccc2C[C@H]1O)c1ccc(Cl)cc1Cl` (stereo not given in full), for which the growth in the assay with SK-MEL-2 melanoma is 101%; in the assay on EKVX NSCLC, 98.8%; in the assay on UO-31 renal, 68.7%; in the assay on TK-10 renal it was 119%; in the assay with ACHN renal it was 96.2%; with CAKI-1 renal, 82.4%. Further, the growth with A498 renal was 103%; in the assay on CCRF-CEM leukemia, 105%; in the assay with MOLT-4 leukemia, 105%.
Consider `O=C(CSc1nnc(-c2ccc(Cl)cc2)n1-c1ccccc1)Nc1cccc(Cl)c1`, for which the growth is 101% in the assay with SK-MEL-2 melanoma; 62.3% in the assay with EKVX NSCLC; 12.6% with UO-31 renal; 75.1% with TK-10 renal; 9.9% (active) with ACHN renal; 64.9% in the assay with CAKI-1 renal. For the same molecule, the figures for the growth with A498 renal, in the assay with CCRF-CEM leukemia and with MOLT-4 leukemia were 95.9%, 78.3% and 85.6%, respectively.
With `COCCNc1ccc2ncc(C#Cc3cncc(C(=O)Nc4ccc(CN5CCN(C)CC5)c(C(F)(F)F)c4)c3)n2n1`, the growth is -90.5% (active) in the assay on SK-MEL-2 melanoma; -23.2% (active) in the assay on EKVX NSCLC; -40% (active) in the assay on UO-31 renal; -43.3% (active) with TK-10 renal; 1.57% (active) in the assay with ACHN renal; -40.3% (active) with CAKI-1 renal. The results for the growth in the assay with A498 renal, in the assay on CCRF-CEM leukemia and with MOLT-4 leukemia were -98% (active), 11.2% and 5.84% (active), respectively.
Regarding `C#Cc1nc(C(C)=O)cs1`, the growth in the assay with SK-MEL-2 melanoma was 111%; in the assay with EKVX NSCLC, 103%; in the assay with UO-31 renal it was 90.1%; in the assay on TK-10 renal, 104%; in the assay with ACHN renal, 106%; in the assay with CAKI-1 renal, 87.2%. Further, the growth in the assay on A498 renal is 106%; in the assay with CCRF-CEM leukemia it was 96.9%; in the assay with MOLT-4 leukemia, 101%.
For the molecule `c1cc(-c2nc3ccc4[nH]ncc4c3c3c2CCCC3)[nH]n1`, the growth was 29.1% with SK-MEL-2 melanoma; 60.8% with EKVX NSCLC; 50.7% in the assay on UO-31 renal; 36% in the assay on TK-10 renal; 32.6% in the assay with ACHN renal; 27.6% in the assay on CAKI-1 renal. Further, the growth was 16.2% with A498 renal, 46.7% in the assay with CCRF-CEM leukemia and 67.8% in the assay with MOLT-4 leukemia.
Take `CC1(C)NCCC[C@]2(C)[C@H]3C/C(=N\O)C4[C@@H]5C[C@@](C)(CO)CC[C@]5(C)CC[C@@]4(C)[C@]3(C)CC[C@@H]12` (stereo not given in full): the growth was 108% with EKVX NSCLC; 94.1% in the assay with SN12C renal; 90.2% in the assay with UO-31 renal; 107% with TK-10 renal; 101% with ACHN renal; 85.8% in the assay with CAKI-1 renal. Besides, the results for the growth in the assay on A498 renal, in the assay with CCRF-CEM leukemia and with MOLT-4 leukemia were 96.1%, 91.9% and 80.5%, respectively.
As to `COc1cc2nc(Cl)nc(Nc3cccc(C4=Nc5c(N)nc(N)nc5NC(c5ccc(Cl)cc5)C4)c3)c2cc1OC` (stereo not given), the growth with SK-MEL-2 melanoma is 76.9%; in the assay on SN12C renal, 73.7%; in the assay on UO-31 renal it was 89.9%; with TK-10 renal, 115%; in the assay on ACHN renal it was 102%; in the assay on CAKI-1 renal, 86.8%. In addition, the growth was 99.4% in the assay on A498 renal, 3.94% (active) with CCRF-CEM leukemia and 10% in the assay with MOLT-4 leukemia.
Consider `CC(C)(C)c1ccc(C(=O)Nc2sc3c(c2C(N)=O)CC/C(=N\O)C3)cc1`, for which the growth in the assay with EKVX NSCLC is 25.9%; in the assay on SN12C renal, 21.5%; with UO-31 renal it was -33.7% (active); in the assay on TK-10 renal it was 32%; in the assay with ACHN renal it was 12.2%; in the assay on CAKI-1 renal, 12.7%. Moreover, the growth with A498 renal was 34.6%; with CCRF-CEM leukemia, 10.1%; in the assay on MOLT-4 leukemia it was 15%.
Consider `COC(=O)/C=C/c1c(C2(C)NC(=O)c3ccccc3N2)c(=O)oc2ccc(Cl)cc12` (stereo not given), for which the growth in the assay on SK-MEL-2 melanoma is 93.7%; in the assay on SN12C renal, 87.9%; with UO-31 renal, 67.8%; with TK-10 renal, 108%; with ACHN renal, 87.4%; with CAKI-1 renal, 78.2%. Besides, the values for the growth with A498 renal, in the assay on CCRF-CEM leukemia and with MOLT-4 leukemia were 59.3%, 101% and 101%, respectively.
`O=C(CN1CCN(c2cc(=O)n(-c3ccccc3)c3ccccc23)CC1)Nc1nc(-c2ccc(Cl)cc2)cs1`: the growth in the assay on EKVX NSCLC is 42.7%; in the assay with SN12C renal, 74.1%; in the assay on UO-31 renal, 29.5%; in the assay with TK-10 renal, 62.4%; with ACHN renal, 55.1%; with CAKI-1 renal, 49.6%. Moreover, the growth was 40.7% in the assay with A498 renal, 50.7% with CCRF-CEM leukemia and 29% with MOLT-4 leukemia.
Consider `CCN(CC)c1ccc2c(c1)Oc1nc(N)c(C#N)c(N)c1C2Sc1ccc(C)cc1` (stereo not given), for which the growth with EKVX NSCLC was -97.2% (active); in the assay with SN12C renal, -69.7% (active); in the assay on UO-31 renal, -99.7% (active); in the assay on TK-10 renal, -90.6% (active); in the assay with ACHN renal, -98.8% (active); in the assay on CAKI-1 renal, -97.9% (active). The growth was -85.2% (active) with A498 renal, -19.7% (active) in the assay on CCRF-CEM leukemia and -14.2% (active) in the assay on MOLT-4 leukemia.
